Test in all cases: DAPPL (digital affinity profiling via proximity ligation, sequencing); 10 mM Tris-HCl pH 7.5, 50 mM NaCl, 1 mM DTT, 4% glycerol, room temperature, 30 min; GST-TFs on glutathione beads, 16-mer random dsDNA library, 0.1% formaldehyde crosslink after washing; high values mean tight binding
Common to all, as to conditions: protein: recombinant; tags: N-terminal GST; dsDNA, one strand shown

In one experiment the target is T1, FLI1 (Homo sapiens, UniProt Q01543 1-452).
T1 sequence: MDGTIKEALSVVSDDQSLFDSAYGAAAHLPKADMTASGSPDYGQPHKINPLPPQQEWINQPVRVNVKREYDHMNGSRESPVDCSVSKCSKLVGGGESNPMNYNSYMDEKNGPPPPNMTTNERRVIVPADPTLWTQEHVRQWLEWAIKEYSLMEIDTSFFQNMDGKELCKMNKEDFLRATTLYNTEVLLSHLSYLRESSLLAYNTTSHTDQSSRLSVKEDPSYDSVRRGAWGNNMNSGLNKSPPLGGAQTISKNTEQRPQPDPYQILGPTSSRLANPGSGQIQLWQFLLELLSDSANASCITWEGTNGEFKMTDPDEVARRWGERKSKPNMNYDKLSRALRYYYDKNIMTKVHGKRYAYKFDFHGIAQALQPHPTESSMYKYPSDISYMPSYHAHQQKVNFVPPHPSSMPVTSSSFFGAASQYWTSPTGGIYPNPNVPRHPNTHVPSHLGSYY
Summed up: (§1)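 Sequencing on an Illumina NextSeq500 followed washing, crosslinking with 0.1% formaldehyde, proximity ligation (BsaI/T4 ligase, 1 h, 37 °C) and PCR amplification of pools that had been incubated for 30 min at room temperature with 200 nmole of a random double-stranded 16-mer DNA library in Tris/NaCl/DTT/glycerol buffer. Each pool held DNA-barcoded human transcription factors, expressed in yeast as GST fusions and captured on glutathione beads, plus a tag-only sample. Binding signal is a hexamer's read frequency for a factor divided by its frequency in the tag-only sample.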

In the next experiment the target is T2, ELK1 (Homo sapiens, UniProt P19419 1-428).
T2 sequence: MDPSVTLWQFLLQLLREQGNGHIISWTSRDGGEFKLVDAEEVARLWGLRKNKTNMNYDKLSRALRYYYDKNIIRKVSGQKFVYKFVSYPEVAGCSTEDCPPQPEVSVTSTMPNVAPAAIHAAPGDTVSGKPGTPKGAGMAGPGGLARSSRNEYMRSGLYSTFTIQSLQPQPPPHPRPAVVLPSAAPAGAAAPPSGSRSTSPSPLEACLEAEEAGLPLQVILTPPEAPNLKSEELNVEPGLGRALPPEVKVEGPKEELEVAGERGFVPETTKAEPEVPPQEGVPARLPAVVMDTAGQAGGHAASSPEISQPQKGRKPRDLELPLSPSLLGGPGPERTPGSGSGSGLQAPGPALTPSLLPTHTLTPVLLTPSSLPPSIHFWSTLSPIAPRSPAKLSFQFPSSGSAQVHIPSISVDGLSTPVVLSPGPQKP
Summed up:
as §1

The target in a further experiment is T3, GABPA (Homo sapiens, UniProt Q06546 1-454).
T3 sequence: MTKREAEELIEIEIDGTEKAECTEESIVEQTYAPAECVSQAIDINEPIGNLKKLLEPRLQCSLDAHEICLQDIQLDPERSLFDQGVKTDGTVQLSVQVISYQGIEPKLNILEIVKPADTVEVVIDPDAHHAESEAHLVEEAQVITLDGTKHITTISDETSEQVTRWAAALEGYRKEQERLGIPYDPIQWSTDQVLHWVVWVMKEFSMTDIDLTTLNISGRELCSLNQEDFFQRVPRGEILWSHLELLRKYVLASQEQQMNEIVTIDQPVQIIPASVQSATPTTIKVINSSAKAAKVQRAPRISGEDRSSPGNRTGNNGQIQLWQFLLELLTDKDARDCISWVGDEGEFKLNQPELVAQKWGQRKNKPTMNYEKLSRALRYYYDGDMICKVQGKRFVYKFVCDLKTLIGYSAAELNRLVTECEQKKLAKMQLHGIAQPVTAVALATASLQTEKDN
A digest of the protocol:
as §1

The next experiment deals with T4, ERG (Homo sapiens, UniProt P11308 1-479).
T4 sequence: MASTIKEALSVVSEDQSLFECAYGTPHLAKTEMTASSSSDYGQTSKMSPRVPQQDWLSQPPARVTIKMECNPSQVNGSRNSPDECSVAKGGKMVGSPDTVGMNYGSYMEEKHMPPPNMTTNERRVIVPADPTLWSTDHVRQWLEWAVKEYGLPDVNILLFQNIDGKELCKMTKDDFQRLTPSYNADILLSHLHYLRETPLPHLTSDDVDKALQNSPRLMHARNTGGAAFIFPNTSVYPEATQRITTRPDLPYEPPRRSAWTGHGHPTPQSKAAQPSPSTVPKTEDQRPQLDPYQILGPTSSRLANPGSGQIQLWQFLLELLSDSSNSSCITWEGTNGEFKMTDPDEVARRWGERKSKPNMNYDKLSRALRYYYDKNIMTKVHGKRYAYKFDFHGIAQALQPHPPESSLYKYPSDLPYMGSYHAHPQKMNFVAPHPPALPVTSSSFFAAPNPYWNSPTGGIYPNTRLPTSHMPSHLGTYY
A digest of the protocol:
as §1

For the next experiment, the target named is ELF1 (Homo sapiens, UniProt P32519 1-619). Summed up:
as §1

For another experiment, the target named is T5, EHF (Homo sapiens, UniProt Q9NZC4 1-300).
T5 sequence: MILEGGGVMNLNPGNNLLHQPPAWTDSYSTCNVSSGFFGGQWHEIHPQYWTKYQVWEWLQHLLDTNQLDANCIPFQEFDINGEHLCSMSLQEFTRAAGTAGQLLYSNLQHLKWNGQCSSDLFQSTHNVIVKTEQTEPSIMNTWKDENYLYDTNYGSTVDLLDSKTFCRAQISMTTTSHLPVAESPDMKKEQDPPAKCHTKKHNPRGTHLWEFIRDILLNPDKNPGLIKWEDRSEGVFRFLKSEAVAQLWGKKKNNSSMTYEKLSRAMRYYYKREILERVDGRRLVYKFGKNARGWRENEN
A digest of the protocol:
as §1

Another experiment has as its target SPI1 (Homo sapiens, UniProt P17947 1-270). Summed up:
as §1

A further experiment concerns the target SPIB (Homo sapiens, UniProt Q01892 1-262). A digest of the protocol:
as §1

Another experiment concerns the target T6, ELK3 (Homo sapiens, UniProt P41970 1-407).
T6 sequence: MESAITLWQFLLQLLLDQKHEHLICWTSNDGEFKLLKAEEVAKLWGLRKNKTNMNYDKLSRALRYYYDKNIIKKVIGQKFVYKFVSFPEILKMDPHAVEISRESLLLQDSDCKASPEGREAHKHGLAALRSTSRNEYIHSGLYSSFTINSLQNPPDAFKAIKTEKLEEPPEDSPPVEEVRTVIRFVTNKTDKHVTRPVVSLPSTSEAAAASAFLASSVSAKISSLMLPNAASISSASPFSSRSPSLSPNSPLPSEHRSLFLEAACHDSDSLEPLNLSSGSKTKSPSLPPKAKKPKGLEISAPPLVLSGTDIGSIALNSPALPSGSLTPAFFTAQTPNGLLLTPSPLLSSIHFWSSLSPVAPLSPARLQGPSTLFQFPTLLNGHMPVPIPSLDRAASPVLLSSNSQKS
Summed up:
as §1

Chain of SPIB (Q01892 whole entry): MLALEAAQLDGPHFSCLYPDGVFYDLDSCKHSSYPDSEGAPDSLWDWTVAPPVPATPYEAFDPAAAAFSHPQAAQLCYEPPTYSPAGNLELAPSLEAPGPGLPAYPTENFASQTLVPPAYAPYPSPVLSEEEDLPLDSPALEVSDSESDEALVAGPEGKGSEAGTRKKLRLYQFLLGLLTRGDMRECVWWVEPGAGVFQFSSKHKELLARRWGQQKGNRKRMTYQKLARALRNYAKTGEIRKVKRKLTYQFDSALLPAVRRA
Chain of ELF1 (P32519 whole entry): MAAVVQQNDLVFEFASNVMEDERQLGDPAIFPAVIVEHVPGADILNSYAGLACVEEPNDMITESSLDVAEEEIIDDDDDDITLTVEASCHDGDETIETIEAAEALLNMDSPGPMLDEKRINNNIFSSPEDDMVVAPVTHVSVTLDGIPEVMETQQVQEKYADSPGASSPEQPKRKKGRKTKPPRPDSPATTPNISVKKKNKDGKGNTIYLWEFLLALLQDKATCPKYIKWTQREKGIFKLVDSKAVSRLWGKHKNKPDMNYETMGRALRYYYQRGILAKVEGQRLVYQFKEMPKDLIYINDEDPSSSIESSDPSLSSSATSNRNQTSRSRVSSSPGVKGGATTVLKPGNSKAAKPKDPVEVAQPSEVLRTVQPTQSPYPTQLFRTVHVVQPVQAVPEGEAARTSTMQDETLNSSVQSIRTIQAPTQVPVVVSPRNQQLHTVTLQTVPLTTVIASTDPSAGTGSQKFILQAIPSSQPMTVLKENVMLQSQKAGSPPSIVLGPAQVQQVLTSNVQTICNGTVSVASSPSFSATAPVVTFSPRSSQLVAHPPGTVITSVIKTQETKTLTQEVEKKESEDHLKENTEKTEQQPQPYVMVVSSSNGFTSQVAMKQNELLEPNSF

As to ATCCTT, the binding signal with FLI1 was 1.72 fold enrichment (6-mer frequency, TF over GST control); in the experiment with ELK1, 1.62 fold enrichment (6-mer frequency, TF over GST control); with GABPA it was 1.64 fold enrichment (6-mer frequency, TF over GST control); with ERG, 1.78 fold enrichment (6-mer frequency, TF over GST control); with ELF1 it was 1.6 fold enrichment (6-mer frequency, TF over GST control); with EHF it was 1.68 fold enrichment (6-mer frequency, TF over GST control). In addition, the binding signal with SPI1 is 1.7 fold enrichment (6-mer frequency, TF over GST control); with SPIB it was 1.67 fold enrichment (6-mer frequency, TF over GST control); in the experiment with ELK3, 1.68 fold enrichment (6-mer frequency, TF over GST control).

With TTGTGG, the binding signal is 1.52 fold enrichment (6-mer frequency, TF over GST control) with FLI1; 1.36 fold enrichment (6-mer frequency, TF over GST control) with ELK1; 1.41 fold enrichment (6-mer frequency, TF over GST control) in the experiment with GABPA; 1.26 fold enrichment (6-mer frequency, TF over GST control) with ERG; 1.34 fold enrichment (6-mer frequency, TF over GST control) with ELF1; 1.3 fold enrichment (6-mer frequency, TF over GST control) with EHF. Besides, the binding signal with SPI1 is 1.46 fold enrichment (6-mer frequency, TF over GST control); with SPIB, 1.29 fold enrichment (6-mer frequency, TF over GST control); with ELK3, 1.43 fold enrichment (6-mer frequency, TF over GST control).

Turning to ACCGAT, the binding signal in the experiment with FLI1 was 1.14 fold enrichment (6-mer frequency, TF over GST control); with ELK1 it was 1.12 fold enrichment (6-mer frequency, TF over GST control); with GABPA it was 1.2 fold enrichment (6-mer frequency, TF over GST control); in the experiment with ERG, 1.07 fold enrichment (6-mer frequency, TF over GST control); in the experiment with ELF1, 1.17 fold enrichment (6-mer frequency, TF over GST control); in the experiment with EHF, 1.16 fold enrichment (6-mer frequency, TF over GST control). The binding signal was 1.1 fold enrichment (6-mer frequency, TF over GST control) with SPI1; 1.13 fold enrichment (6-mer frequency, TF over GST control) with SPIB; 1.04 fold enrichment (6-mer frequency, TF over GST control) with ELK3.

Regarding CTGTTA, the binding signal in the experiment with FLI1 is 1.22 fold enrichment (6-mer frequency, TF over GST control); with ELK1, 1.24 fold enrichment (6-mer frequency, TF over GST control); in the experiment with GABPA, 1.32 fold enrichment (6-mer frequency, TF over GST control); with ERG, 1.28 fold enrichment (6-mer frequency, TF over GST control); in the experiment with ELF1, 1.24 fold enrichment (6-mer frequency, TF over GST control); in the experiment with EHF, 1.26 fold enrichment (6-mer frequency, TF over GST control). Moreover, the binding signal was 1.27 fold enrichment (6-mer frequency, TF over GST control) in the experiment with SPI1; 1.27 fold enrichment (6-mer frequency, TF over GST control) in the experiment with SPIB; 1.32 fold enrichment (6-mer frequency, TF over GST control) with ELK3.

Turning to GTATCC, the binding signal was 1.88 fold enrichment (6-mer frequency, TF over GST control) with FLI1; 1.9 fold enrichment (6-mer frequency, TF over GST control) in the experiment with ELK1; 1.78 fold enrichment (6-mer frequency, TF over GST control) in the experiment with GABPA; 1.89 fold enrichment (6-mer frequency, TF over GST control) with ERG; 1.89 fold enrichment (6-mer frequency, TF over GST control) in the experiment with ELF1; 1.92 fold enrichment (6-mer frequency, TF over GST control) with EHF. Also, the binding signal with SPI1 is 1.7 fold enrichment (6-mer frequency, TF over GST control); with SPIB, 1.89 fold enrichment (6-mer frequency, TF over GST control); with ELK3, 1.88 fold enrichment (6-mer frequency, TF over GST control).

Turning to TAATAT, the binding signal with FLI1 is 1.36 fold enrichment (6-mer frequency, TF over GST control); in the experiment with ELK1, 1.25 fold enrichment (6-mer frequency, TF over GST control); with GABPA, 1.3 fold enrichment (6-mer frequency, TF over GST control); with ERG it was 1.25 fold enrichment (6-mer frequency, TF over GST control); with ELF1, 1.27 fold enrichment (6-mer frequency, TF over GST control); with EHF it was 1.3 fold enrichment (6-mer frequency, TF over GST control). The binding signal was 1.23 fold enrichment (6-mer frequency, TF over GST control) in the experiment with SPI1; 1.21 fold enrichment (6-mer frequency, TF over GST control) with SPIB; 1.33 fold enrichment (6-mer frequency, TF over GST control) with ELK3.

Regarding TTGCCT, the binding signal with FLI1 was 1.16 fold enrichment (6-mer frequency, TF over GST control); with ELK1 it was 1.18 fold enrichment (6-mer frequency, TF over GST control); with GABPA, 1.15 fold enrichment (6-mer frequency, TF over GST control); with ERG, 1.17 fold enrichment (6-mer frequency, TF over GST control); with ELF1, 1.21 fold enrichment (6-mer frequency, TF over GST control); with EHF, 1.13 fold enrichment (6-mer frequency, TF over GST control). The binding signal with SPI1 is 1.15 fold enrichment (6-mer frequency, TF over GST control); with SPIB, 1.25 fold enrichment (6-mer frequency, TF over GST control); with ELK3, 1.3 fold enrichment (6-mer frequency, TF over GST control).

In the case of CTAATG, the binding signal with FLI1 is 1.34 fold enrichment (6-mer frequency, TF over GST control); with ELK1, 1.22 fold enrichment (6-mer frequency, TF over GST control); with GABPA it was 1.26 fold enrichment (6-mer frequency, TF over GST control); in the experiment with ERG, 1.18 fold enrichment (6-mer frequency, TF over GST control); in the experiment with ELF1, 1.23 fold enrichment (6-mer frequency, TF over GST control); with EHF, 1.28 fold enrichment (6-mer frequency, TF over GST control). Moreover, the binding signal with SPI1 was 1.26 fold enrichment (6-mer frequency, TF over GST control); with SPIB, 1.26 fold enrichment (6-mer frequency, TF over GST control); in the experiment with ELK3 it was 1.46 fold enrichment (6-mer frequency, TF over GST control).

Values taken from article PMC7862700, “An all-to-all approach to the identification of sequence-specific readers for epigenetic DNA modifications on cytosine”.
